PubChem BioAssay (Tox21)
Records with an inconclusive call do not appear. Calls of active or inactive are those of the source. Unless noted, the call rests on the fitted dose curve; in most records, active means well fitted curve in the direction sought with a large enough effect in the repeat runs; inconclusive means weak or mixed curves; inactive means no such curve, though single readings can be large; an effect the other way counts as inactive or inconclusive.

Assays:
[1] = qHTS assay to identify small molecule agonists of the farnesoid-X-receptor (FXR) signaling pathway - cell viability counter screen (AID 743218); further: nearly all actives have a fitted effect of over 45% in size
In short: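 Cytotoxicity counter-screen run in parallel, same wells: FXR-UAS-bla HEK 293T cells dosed 16 h at 37 C, viability read by CellTiter-Glo luminescence after 30 min at room temperature.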

[2] = target: Bile acid receptor (Homo sapiens) (UniProt Q96RI1); experiment: qHTS assay to identify small molecule agonists of the farnesoid-X-receptor (FXR) signaling pathway (AID 743220; active means well fitted activation curve with a large enough effect in the signal ratio in the repeat runs, not every such curve was filed as active; the % refers to the signal ratio)
In short: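 Beta-lactamase reporter under UAS control in GeneBLAzer FXR HEK 293T cells (5000/well) measured with LiveBLAzer FRET substrate after 2 h at room temperature. Compound exposure lasted 16 h at 37C.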

[3] = qHTS assay to identify small molecule antagonists of the farnesoid-X-receptor (FXR) signaling pathway - cell viability counter screen (AID 743221; active means well fitted cell-killing curve with a large enough effect in the repeat runs, not every such curve was filed as active; further: nearly all actives have a fitted effect of over 50% in size; further: potency means the concentration at half of the fitted maximal effect)
In short: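 Cytotoxicity is taken from ATP luminescence (CellTiter-Glo, 30 min, room temperature) in FXR-bla HEK 293T cells previously incubated 16 h at 37 C with compound and chenodeoxycholic acid at 50 uM final.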

[4] = qHTS assay to identify small molecule antagonists of the vitamin D receptor (VDR) signaling pathway - cell viability counter screen (AID 743225); further: nearly all actives have a fitted effect of over 50% in size
In short: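 Same-well multiplex: following 16 h treatment of HEK 293T cells carrying a UAS-driven beta-lactamase reporter with compound and agonist (3 nM final), and a 2 h FRET substrate step, CellTiter-Glo was added and luminescence read after 30 min.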

[5] = qHTS assay to identify small molecule agonists of the NFkB signaling pathway - cell viability counter screen (AID 1159515; calls by dose curve; further: nearly all actives have a fitted effect of over 55% in size; further: potency means the concentration at half of the fitted maximal effect)
In short: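 Multiplexed viability readout: after the 5 hr compound exposure and 1.5 hr FRET substrate step, CellTiter-Glo reagent went into the same NFkB-bla ME-180 wells; ATP luminescence was measured after 30 min at room temperature.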

[6] = qHTS assay to identify small molecule agonists of the endoplasmic reticulum stress response signaling pathway (AID 1159516; active means well fitted activation curve with a large enough effect in the signal ratio in the repeat runs, not every such curve was filed as active; the % refers to the signal ratio)
In short: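 Tox21 10K library screened in quantitative HTS format on ESRE-bla HeLa cells, a beta-lactamase reporter under ER stress response element control; 5 hr treatment, FRET read.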

[7] = target: Nuclear receptor ROR-gamma (Homo sapiens) (UniProt P51449); experiment: qHTS assay to identify small molecule antagonists of the retinoid-related orphan receptor gamma (ROR-gamma) signaling pathway (AID 1159521; further: nearly all actives have a fitted effect of over 50% in size; further: potency means the concentration at half of the fitted maximal effect)
In short: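 Inducible-expression reporter assay: doxycycline (1 uM final) switched on RORγ in CHO cells bearing a ROR response element-luciferase construct, with test compounds present from 2 h beforehand. Decreased luminescence after 16 h defined antagonist activity.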

[8] = qHTS assay to identify small molecule agonists of the peroxisome proliferator-activated receptor delta (PPARd) signaling pathway - cell viability counter screen (AID 743211); further: nearly all actives have a fitted effect of over 55% in size
In short: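 Tox21 library compounds, delivered in DMSO, were incubated 17 h with PPARd-bla HEK293H cells; cytotoxicity was taken from CellTiter-Glo luminescence read 30 min after reagent addition.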

[9] = qHTS assay to identify small molecule antagonists of the retinoid-related orphan receptor gamma (ROR-gamma) signaling pathway - cell viability counter screen (AID 1159520); further: nearly all actives have a fitted effect of over 50% in size; further: potency means the concentration at half of the fitted maximal effect
In short: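 Tet-on ROR gamma CHO cells (1,000/well) were plated 4 hr, given compounds in DMSO for 2 hr at 37 C, then induced with 1 uM final doxycycline for 16 hr. Viability was read as ATP by CellTiter-Glo luminescence after 30 min.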

[10] = qHTS assay to identify small molecule antagonists of the peroxisome proliferator-activated receptor delta (PPARd) signaling pathway - cell viability counter screen (AID 743213); further: nearly all actives have a fitted effect of over 50% in size; further: potency means the concentration at half of the fitted maximal effect
In short: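 Agonist-stimulated (L165041, 300 nM final) HEK293H PPARd UAS-bla cells are exposed to compounds for 17 h at 37 C, and ATP-based luminescence (CellTiter-Glo) from the same wells reports cytotoxicity.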

[11] = qHTS assay to identify small molecule agonists of the vitamin D receptor (VDR) signaling pathway - cell viability counter screen (AID 743224); further: nearly all actives have a fitted effect of over 50% in size; further: potency means the concentration at half of the fitted maximal effect
In short: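 Viability is measured in the same wells as the VDR-bla reporter assay: after 16 h compound treatment and 2 h substrate loading, CellTiter-Glo is added and luminescence read 30 min later.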

[12] = qHTS assay to identify small molecule agonists of the AP-1 signaling pathway - cell viability counter screen (AID 1159525; calls by dose curve; further: nearly all actives have a fitted effect of over 55% in size; further: potency means the concentration at half of the fitted maximal effect)
In short: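 ME-180 AP-1-bla, 2500 cells/well, Opti-MEM + 0.5% dialyzed FBS; overnight 37 °C; cpd 15-pt titration, 5 h 37 °C; CellTiter-Glo 30 min RT; luminescence read; normalised to TOAB and DMSO controls.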

[13] = qHTS assay to identify small molecule agonists of the AP-1 signaling pathway (AID 1159526; calls by dose curve; further: potency means the concentration at half of the fitted maximal effect)
[14] = target: Peroxisome proliferator-activated receptor delta (Homo sapiens) (UniProt Q03181); experiment: qHTS assay to identify small molecule antagonists of the peroxisome proliferator-activated receptor delta (PPARd) signaling pathway (AID 743215; active means well fitted inhibition curve with a large enough effect in the signal ratio in the repeat runs, not every such curve was filed as active; the % refers to the signal ratio; further: potency means the concentration at half of the fitted maximal effect)
In short: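 Inhibition of L165041-driven (300 nM final) PPARd signaling is scored in HEK293H UAS-bla cells. Exposure lasts 17 h at 37 C; beta-lactamase activity is then read by FRET substrate fluorescence after 2 h at room temperature.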

[15] = target: Vitamin D3 receptor (Homo sapiens) (UniProt P11473); experiment: qHTS assay to identify small molecule antagonists of the vitamin D receptor (VDR) signaling pathway (AID 743223; active means well fitted inhibition curve with a large enough effect in the signal ratio in the repeat runs, not every such curve was filed as active; the % refers to the signal ratio)
In short: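 Quantitative HTS in VDR-bla reporter cells stimulated with 1alpha,25-dihydroxyvitamin D3, 3 nM final. Compound exposure 16 h, 37C, 5% CO2. Read-out: beta-lactamase FRET substrate fluorescence, 2 h RT.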

[16] = qHTS assay to identify small molecule agonists of the endoplasmic reticulum stress response signaling pathway - cell viability counter screen (AID 1159517; calls by dose curve)
In short: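 Luminescence readout: CellTiter-Glo, 30 min RT, same wells as the ESRE-bla reporter read. HeLa ESRE-bla, 1,500 cells/well, o/n 37 C; cpd 5 hr 37 C/5% CO2.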

[17] = target: Retinoic acid receptor RXR-alpha (Homo sapiens) (UniProt P19793); experiment: qHTS assay to identify small molecule agonists of the RXR signaling pathway (AID 1159527; calls by dose curve; further: nearly all actives have a fitted effect of over 35% in size)
In short: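 Compounds in DMSO were added to RXR-alpha-UAS-bla HEK 293T cells kept in 2% charcoal-stripped serum, and incubated 16 hr at 37 C with 5% CO2. Reporter signal came from a 2 hr B/G FRET substrate step.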

[18] = target: Peroxisome proliferator-activated receptor delta (Homo sapiens) (UniProt Q03181); experiment: qHTS assay to identify small molecule agonists of the peroxisome proliferator-activated receptor delta (PPARd) signaling pathway (AID 743212; calls by dose curve)
In short: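 GeneBLAzer PPARd UAS-bla HEK293H cells (beta-lactamase reporter under UAS control), plated and rested 5 h at 37 C, then exposed to compounds in DMSO at 37 C; LiveBLAzer B/G FRET substrate added, 2 h room temperature, fluorescence read.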

[19] = target: Bile acid receptor (Homo sapiens) (UniProt Q96RI1); experiment: qHTS assay to identify small molecule antagonists of the farnesoid-X-receptor (FXR) signaling pathway (AID 743217; active means well fitted inhibition curve with a large enough effect in the signal ratio in the repeat runs, not every such curve was filed as active; the % refers to the signal ratio)
In short: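 Antagonist mode against 50 uM (final) chenodeoxycholic acid stimulation in FXR-bla HEK 293T cells, 16 h at 37 °C. Inhibition detected as reduced beta-lactamase activity via LiveBLAzer B/G FRET fluorescence after 2 h at room temperature.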

[20] = target: Vitamin D3 receptor (Homo sapiens) (UniProt P11473); experiment: qHTS assay to identify small molecule agonists of the vitamin D receptor (VDR) signaling pathway (AID 743222; calls by dose curve)
In short: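 Quantitative HTS agonist-mode screen: compounds in DMSO were pin-transferred onto VDR-bla cells and incubated 16 h at 37C, 5% CO2. Reporter activity was detected with LiveBLAzer B/G FRET substrate after 2 h at room temperature.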

Measured: Potency

Sequence of Bile acid receptor (Homo sapiens) (Q96RI1 whole entry, looked up): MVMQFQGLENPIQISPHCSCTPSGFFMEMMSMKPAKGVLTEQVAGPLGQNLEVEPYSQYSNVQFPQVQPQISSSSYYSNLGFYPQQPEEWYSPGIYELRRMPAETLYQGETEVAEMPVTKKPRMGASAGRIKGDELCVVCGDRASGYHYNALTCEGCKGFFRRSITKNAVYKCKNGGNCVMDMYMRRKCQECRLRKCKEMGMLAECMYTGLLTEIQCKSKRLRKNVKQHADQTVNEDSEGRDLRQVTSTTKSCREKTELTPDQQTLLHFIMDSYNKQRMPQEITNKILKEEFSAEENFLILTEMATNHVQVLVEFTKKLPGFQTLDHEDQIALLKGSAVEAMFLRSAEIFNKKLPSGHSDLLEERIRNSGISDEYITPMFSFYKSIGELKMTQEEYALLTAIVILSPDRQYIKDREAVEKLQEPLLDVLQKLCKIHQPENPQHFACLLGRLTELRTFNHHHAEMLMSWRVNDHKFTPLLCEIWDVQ
Sequence of Retinoic acid receptor RXR-alpha (Homo sapiens) (P19793 whole entry, looked up): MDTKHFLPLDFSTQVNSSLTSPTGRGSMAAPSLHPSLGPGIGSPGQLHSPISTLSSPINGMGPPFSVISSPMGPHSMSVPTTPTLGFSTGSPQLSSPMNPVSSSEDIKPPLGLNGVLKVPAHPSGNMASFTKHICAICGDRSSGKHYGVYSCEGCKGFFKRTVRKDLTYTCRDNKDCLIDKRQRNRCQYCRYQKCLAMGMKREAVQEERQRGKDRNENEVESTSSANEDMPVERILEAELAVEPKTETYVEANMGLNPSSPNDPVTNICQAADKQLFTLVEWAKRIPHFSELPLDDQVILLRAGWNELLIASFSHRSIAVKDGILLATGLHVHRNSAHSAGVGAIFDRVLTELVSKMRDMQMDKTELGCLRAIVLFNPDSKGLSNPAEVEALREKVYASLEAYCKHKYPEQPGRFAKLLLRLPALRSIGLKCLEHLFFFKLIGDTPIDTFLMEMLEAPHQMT
Sequence of Vitamin D3 receptor (Homo sapiens) (P11473 whole entry, looked up): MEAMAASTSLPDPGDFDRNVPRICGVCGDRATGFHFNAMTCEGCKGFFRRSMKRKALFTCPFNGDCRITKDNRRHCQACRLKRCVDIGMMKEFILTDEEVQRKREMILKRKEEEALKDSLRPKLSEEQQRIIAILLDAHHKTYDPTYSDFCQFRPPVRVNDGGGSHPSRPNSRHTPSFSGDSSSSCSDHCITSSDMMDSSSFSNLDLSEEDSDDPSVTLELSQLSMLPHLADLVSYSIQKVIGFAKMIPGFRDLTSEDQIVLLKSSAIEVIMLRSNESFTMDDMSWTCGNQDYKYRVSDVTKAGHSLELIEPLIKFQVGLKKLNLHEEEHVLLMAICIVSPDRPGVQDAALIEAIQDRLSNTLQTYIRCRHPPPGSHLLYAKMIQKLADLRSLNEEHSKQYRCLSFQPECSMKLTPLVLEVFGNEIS
Sequence of Peroxisome proliferator-activated receptor delta (Homo sapiens) (Q03181 whole entry, looked up): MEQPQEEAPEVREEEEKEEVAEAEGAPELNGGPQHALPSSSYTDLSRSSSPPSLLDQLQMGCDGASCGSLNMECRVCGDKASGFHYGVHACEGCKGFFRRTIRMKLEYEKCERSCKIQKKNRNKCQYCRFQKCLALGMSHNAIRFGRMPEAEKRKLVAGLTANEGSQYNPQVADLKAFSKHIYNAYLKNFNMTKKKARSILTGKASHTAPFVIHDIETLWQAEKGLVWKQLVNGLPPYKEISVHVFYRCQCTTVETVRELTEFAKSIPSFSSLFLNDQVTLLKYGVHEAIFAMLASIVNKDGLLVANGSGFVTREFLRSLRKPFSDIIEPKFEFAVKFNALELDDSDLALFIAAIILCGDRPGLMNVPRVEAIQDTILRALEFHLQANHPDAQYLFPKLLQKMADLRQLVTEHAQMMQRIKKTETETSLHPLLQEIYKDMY

Cc1cc(C2CC2)nc(Nc2ccccc2)n1
inactive: [1] | [2] | [3] | [4] | [5] | [6] | [7]

Nc1c(Cl)c(Cl)c(Cl)c(Cl)c1Cl
inactive: [8] | [3] | [4] | [5] | [6] | [9] | [7]

CC(=O)[O-].CC(=O)[O-].[Co+2]
inactive: [8] | [10] | [11] | [4] | [5] | [6] | [12] | [13]

O=C(O)CCCCCCNC1c2ccccc2CCc2ccccc21
active: [13] 10.7 µM
inactive: [10] | [14] | [1] | [2] | [3] | [15] | [11] | [4] | [5] | [16] | [9] | [7] | [12] | [17]

Cc1nn(-c2cc(NS(C)(=O)=O)c(Cl)cc2Cl)c(=O)n1C(F)F
inactive: [8] | [18] | [10] | [1] | [3] | [15] | [11] | [5] | [16] | [9] | [7] | [12] | [13] | [17]

S=C=Nc1ccccc1
inactive: [10] | [19] | [1] | [2] | [3] | [20] | [4] | [5] | [6] | [9] | [7] | [12] | [13] | [17]

BrCC(Br)(Br)Br
active: [9] 50.3 µM
inactive: [18] | [10] | [14] | [2] | [3] | [20] | [15] | [11] | [4] | [5] | [16] | [7] | [12] | [13] | [17]

[O]=[Cr][O][Cr]=[O]
inactive: [10] | [2] | [20] | [5] | [6] | [9] | [7] | [12] | [13] | [17]

CCC(C)Br (stereo unspecified)
inactive: [18] | [14] | [1] | [3] | [20] | [15] | [11] | [4] | [5] | [6] | [9] | [7] | [12] | [13] | [17]

O.O.O.O=C([O-])[C@H]([O-])[C@@H]([O-])C(=O)[O-].O=C([O-])[C@H]([O-])[C@@H]([O-])C(=O)[O-].[K+].[K+].[Sb+3].[Sb+3]
inactive: [10] | [1] | [2] | [3] | [11] | [4] | [5] | [6]
active: [14] 12.4 µM | [7] 1.94 µM

Brc1ccc(Oc2ccc(Br)cc2Br)c(Br)c1
inactive: [10] | [2] | [3] | [20] | [5] | [16] | [9] | [7] | [12] | [13] | [17]

COC(=O)/C=C(\C)OP(=O)(OC)OC
inactive: [8] | [18] | [10] | [1] | [2] | [3] | [20] | [15] | [11] | [4] | [5] | [16] | [9] | [7] | [12] | [13] | [17]

CN1C2CCC(C)(C)C1CC(OC(=O)C(O)(c1cccs1)c1cccs1)C2 (stereo unspecified)
inactive: [18] | [10] | [14] | [1] | [2] | [20] | [15] | [11] | [4] | [5] | [6] | [9] | [7] | [12] | [13] | [17]

C[C@]12Cc3cn[nH]c3C[C@@H]1CC[C@@H]1[C@@H]2CC[C@@]2(C)[C@H]1CC[C@]2(C)O
inactive: [2] | [4] | [6] | [9]
active: [10] 29.8 µM | [3] 33.5 µM | [11] 29.8 µM | [5] 23.9 µM | [7] 13.3 µM | [12] 23.9 µM

CCCCC(CC)COC(=O)c1ccccc1C(=O)OCC(CC)CCCC (stereo unspecified)
inactive: [14] | [11] | [5] | [6] | [9] | [12] | [13]

BrCCCBr
inactive: [8] | [18] | [10] | [14] | [3] | [20] | [15] | [4] | [5] | [16] | [9] | [7] | [12] | [13] | [17]

Nc1nc(N)nc(Cl)n1
inactive: [10] | [1] | [3] | [4] | [5] | [6] | [9] | [7] | [12] | [13] | [17]

CN/C(=N\[N+](=O)[O-])NCc1cnc(Cl)s1
inactive: [8] | [10] | [1] | [20] | [15] | [11] | [4] | [5] | [6] | [9] | [7] | [12] | [13] | [17]

Nc1ccc(N=Nc2ccccc2)cc1
inactive: [5] | [16] | [9] | [7] | [12]

O=[N+]([O-])c1ccc(CCl)cc1
inactive: [8] | [18] | [10] | [14] | [3] | [20] | [15] | [11] | [5] | [6] | [9] | [7] | [12] | [13]
